In this test the test system is Coprococcus comes. Nature of the test: growth AUC relative to DMSO control (median of replicates) (fraction); higher = more growth (less inhibition), active = hit call of the paper. The note with it: 20 µM; 24 h. In a few lines:
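Gut bacterial monocultures in mGAM were treated with 20 µM compound (1% DMSO) and grown anaerobically at 37 °C in round-bottom 96-well plates from OD600 0.05. OD600 was read hourly for 24 h, with the minimum OD set to 0. Area under the growth curve was normalised to the plate median of solvent-only wells, or to row and column medians on the industrial chemical plate. Each value is the median of three biological replicates, each grown on a separate day.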
`COP(=S)(OC)Oc1ccc(S(N)(=O)=O)cc1`: the “growth AUC” value was 1.01 (inactive).

Regarding `CCCCOC(=O)[C@@H](C)Oc1ccc(Oc2ccc(C#N)cc2F)cc1`, the “growth AUC” value was 1.01 (inactive).

As for `CCC(C)(C)c1ccc(O)cc1`, the “growth AUC” value was 1.03 (inactive).

As for `CCCCCCCCCc1ccc(O)cc1`, the “growth AUC” value was 0.989 (inactive).

On to `CC(C)OC(=O)Nc1ccccc1`, for which the “growth AUC” value was 1.03 (inactive).

As to `CCCCc1c(C)nc(NCC)nc1OS(=O)(=O)N(C)C`, the “growth AUC” value was 0.996 (inactive).

Take `CCOP(=S)(OCC)Oc1cc(-c2ccccc2)on1`: the “growth AUC” value is 1.03 (inactive).

In the case of `C=CC(N)=O`, the “growth AUC” value was 1.01 (inactive).

Take `CC(C)C(C(=O)OC(C#N)c1cccc(Oc2ccccc2)c1)c1ccc(OC(F)F)cc1` (stereo not drawn): the “growth AUC” value was 1.02 (inactive).

As for `Oc1ccccc1-c1ccccc1`, the “growth AUC” value was 1 (inactive).

Turning to `FC(F)C(F)(F)OCC(Cn1cncn1)c1ccc(Cl)cc1Cl` (stereo not drawn), the “growth AUC” value was 0.979 (inactive).

Take `Nc1ccc(Cc2ccc(N)c(Cl)c2)cc1Cl`: the “growth AUC” value was 1 (inactive).

As to `Nc1cccc(Cl)c1Cl`, the “growth AUC” value was 1.01 (inactive).

Consider `COC(=O)NS(=O)(=O)c1ccc(N)cc1`, for which the “growth AUC” value was 1.01 (inactive).

As for `CC(C)=CC1C(C(=O)OCc2cccc(Oc3ccccc3)c2)C1(C)C` (mixture of isomers), the “growth AUC” value was 0.992 (inactive).

Take `COP(=S)(OC)SCC(=O)N(c1ccc(Cl)cc1)C(C)C`: the “growth AUC” value was 1.04 (inactive).

With `CC(=O)O.CC(=O)O.CC(=O)O.NC(N)=NCCCCCCCCNCCCCCCCCN=C(N)N`, the “growth AUC” value was 0.0653 (active).

In the case of `N#Cc1c(Cl)c(Cl)c(Cl)c(C#N)c1Cl`, the “growth AUC” value was 0.974 (inactive).
